# 15-hLO inh: qHTS Assay for Inhibitors of 15-hLO (15-human lipoxygenase) | Polyunsaturated fatty acid lipoxygenase ALOX15 (Homo sapiens), P16050 | purified 15hLO-1, xylenol orange hydroperoxide absorbance | Potency, µM (doses to about 57.1 µM), inactives show at the highest dose activity change, negative = inhibition, usual class: inhibitors | hit rate 1.4% among 74,000 | AID 887, 2007; also: nearly all actives have a fitted effect of over 55% in size
#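 Quantitative HTS in 25 mM Hepes pH 7.5 containing 0.01% Triton X-100: human 15hLO-1 at 40 nM, arachidonic acid at 50 uM, 6 min turnover. Product quantified via ferrous oxidation/xylenol orange, 573:405 nm absorbance ratio.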
# ALOX15B inhib: qHTS Assay for Inhibitors of 15-hLO-2 (15-human lipoxygenase 2); Polyunsaturated fatty acid lipoxygenase ALOX15B (Homo sapiens), O15296; purified 15hLO-2, xylenol orange hydroperoxide absorbance; Potency, µM (top dose mostly 57.1 µM), without a hit: at the top dose activity change, negative = inhibition, hits mostly inhibitors; hit rate 0.56% among 110,000; also: nearly all actives have a fitted effect of over 60% in size
# Target sequence (O15296 whole entry, looked up): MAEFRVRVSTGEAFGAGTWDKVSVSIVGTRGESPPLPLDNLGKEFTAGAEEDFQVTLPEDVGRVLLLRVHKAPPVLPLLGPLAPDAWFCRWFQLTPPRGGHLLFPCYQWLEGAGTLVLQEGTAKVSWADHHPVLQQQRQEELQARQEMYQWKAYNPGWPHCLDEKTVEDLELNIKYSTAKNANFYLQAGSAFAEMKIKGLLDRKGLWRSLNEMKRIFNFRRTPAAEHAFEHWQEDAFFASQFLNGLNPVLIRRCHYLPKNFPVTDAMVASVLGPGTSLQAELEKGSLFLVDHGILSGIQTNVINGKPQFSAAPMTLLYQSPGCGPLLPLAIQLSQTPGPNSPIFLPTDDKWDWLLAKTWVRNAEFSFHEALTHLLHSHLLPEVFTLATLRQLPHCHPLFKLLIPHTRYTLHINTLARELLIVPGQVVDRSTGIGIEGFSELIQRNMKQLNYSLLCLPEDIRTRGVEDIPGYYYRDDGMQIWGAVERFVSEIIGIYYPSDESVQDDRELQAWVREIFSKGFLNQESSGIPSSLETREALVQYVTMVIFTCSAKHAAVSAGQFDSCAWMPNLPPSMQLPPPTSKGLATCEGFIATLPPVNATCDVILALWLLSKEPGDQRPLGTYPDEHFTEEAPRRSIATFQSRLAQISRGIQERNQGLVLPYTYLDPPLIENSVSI
#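 Purified human 15hLO-2 (50 nM) preincubated 15 min with compound, then 45 uM arachidonic acid for 90 min at RT in 25 mM Hepes pH 7.5, 0.01% Triton X-100. Hydroperoxide detected by Fe-xylenol orange; 573/405 nm absorbance ratio.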
# The depositor's hits bear a star; ? = inconclusive; nt = no result given; [ ] = dose if it differs, or a comment. This excerpt belongs to a sample that is enriched for hits. Calls follow the shape of the dose curve; as a rule, active = well fitted inhibition curve with a large enough effect; inconclusive = small, poorly fitted or top-dose-only effect; inactive = no such curve, though single readings can be large or run the other way. % is scaled to controls: 0 for no effect and ±100 for the full control effect; potency is read from the fitted curve at half-maximal effect.
SMILES,15-hLO inh,ALOX15B inhib
C#CCCCO/N=C1/C[C@@H](O)[C@@H](O)[C@@H]2[C@@H]3C(=O)N([C@@H](C)c4ccccc4)C(=O)[C@H]3CC[C@H]12,6.5%[11.4 µM],nt
COC(=O)c1c(C)oc2ccc(N(C(=O)c3ccncc3)S(=O)(=O)c3ccccc3)cc12,nt,-5.4%
N#CC1=C2SCN(c3ccccc3)CN2C(=O)CC1c1cccs1 (configuration not stated),3.98µM*,12.6µM*
Cc1ccccc1NC(=O)CSc1nnc(-c2ccco2)c(-c2ccco2)n1,nt,-0.1%
C=CC(C1=CC(=O)C(OC)=CC1=O)c1ccc(OC)cc1 (configuration not stated),7.94µM*,?
C[C@H](CCC(=O)O)[C@H]1CC[C@@H]2[C@H]3[C@@H](C[C@@H](O)[C@]21C)[C@]1(C)CC[C@H](O)C[C@@H]1C[C@@H]3O,14.0%[11.4 µM],-7.7%[11.4 µM]
Cc1ccc(S(=O)(=O)Nc2ccc(O)c(C(=O)O)c2)c(C)c1,-3.7%,nt
Cc1ccc2[nH]c3c(=O)n(CCN4CCOCC4)cnc3c2c1,nt,0.8%
CC(=O)N1CCN(c2ccc(NCc3ccc(F)cc3)cc2)CC1,10µM*,25.1µM*
COc1ccc(CNc2nc(-c3ccc(N(C)C)cc3)nc3ccccc23)c(OC)c1,10µM*,-16.4%
O=C(Nc1nc(-c2ccco2)cs1)c1ccccc1,15.8µM*,-16.2%
O=C(O)CCCC(=O)NCCCCc1ccccc1,-16.8%,-0.4%
CN(Cc1ccco1)c1ccnc(-c2ccoc2)n1,?,-1.8%
Cc1ccc(C2CC(=O)N3CN(c4ccc(Br)cc4)CSC3=C2C#N)o1 (configuration not stated),2.51µM*,?
C=CCn1c(CCC(=O)O)ccc1-c1ccc(OC)cc1,12.6µM*,-7.3%
COC(=O)Nc1sc2c(c1C(N)=O)CCCCCC2,12.6µM*,-6.6%
COc1cc(C(=O)NCc2ccc3c(c2)OCO3)ccc1OCc1c(C)noc1C,12.6µM*,-12.5%
COc1cc(C2Oc3cc(C4Oc5cc(O)cc(O)c5C(=O)C4O)ccc3OC2CO)ccc1O (configuration not stated),?,-18.4%
C=Cc1c(C)/c2[n-]/c1=C\c1[n-]c(c(CC)c1C)/C=c1\[n-]c3c(c1C)C(=O)C(C(=O)[O-])C=3c1[n-]c(c(C)c1CCC(=O)[O-])\C=2.[Cu].[Na+].[Na+] (configuration not stated),6.31µM*,7.94µM*
O=C(Nc1ccccc1)N1CC[C@@]2(CCCN(C(=O)c3cc(C(F)(F)F)cc(C(F)(F)F)c3)C2)C1,3.7%,3.7%
CCCn1c(/N=C/c2ccccc2O)nc2ccccc21,nt,1.8%
CC(C)(C)C(=O)NC(=S)NCCc1ccccc1,nt,12.6µM*
N[C@H](CCCC(=O)O)C(=O)O,-5.3%,2.3%
CC1CC(OC(=O)C(O)c2ccccc2)CC(C)(C)C1 (configuration not stated),nt,-14.5%[0.0915 µM]
O=[N+]([O-])c1cccc(C(=Nc2ccccc2Cl)NO)c1,nt,-1.3%
SMILES,15-hLO inh,ALOX15B inhib
CC[C@H]1CC[C@H]2[C@@H]3CC=C4C[C@H](OC(C)=O)[C@@H](N)C[C@@]4(C)[C@H]3CC[C@@]12C,17.0%[11.4 µM],-0.6%[11.4 µM]
CC(C)=CCC[C@](C)(O)C1CC=C(C)CC1 (some centres not stated),12.6µM*,-9.7%
COc1ccc(-c2nnc3sc(-c4ccco4)nn23)cc1OC,12.6µM*,-1.0%
COc1cc(OC)c(C2CC(=O)N3CN(c4ccccc4)CSC3=C2C#N)cc1OC (configuration not stated),?,10µM*
COc1ccc(-c2nn3c(-c4ccco4)nnc3s2)cc1OC,-14.2%,-5.6%
Clc1ccccc1CSc1nnc(/C=C/c2ccccc2)o1,nt,-4.5%
CC1=C(C(=O)O)N2C(=O)[C@@H](NC(=O)[C@@H](N)C3=CCC=CC3)[C@@H]2SC1,16.8%,10.7%
NC(=S)NNC(N)=S,-24.8%,-18.3%
O=C1CC(c2ccc(O)cc2)Oc2cc(O)cc(O)c21 (configuration not stated),-6.2%[25.6 µM],-22.4%
c1ccc2cc(NCNc3ccc4ccccc4c3)ccc2c1,-3.3%[11.4 µM],-27.9%[11.4 µM]
COC(=O)CSC1=NS(=O)(=O)c2ccccc21,5.9%,?
Cn1c(C[C@@H](O)c2nc3ccccc3n2C)nc2ccccc21,10.5%[11.4 µM],20.8%[11.4 µM]
CN1CCN(c2ncc3ncc(=O)n(-c4ccccc4)c3n2)CC1,18.6%,2.7%
CCOC(=O)C1=C(c2ccccc2)c2cc(OC)ccc2OC1C(=O)OCC (configuration not stated),nt,-8.1%[0.0915 µM]
CCCCC(CC)COC(=O)COc1ccc(Cl)cc1Cl (configuration not stated),-4.8%,1.3%
N#CC1=C2SCC(O)(c3ccccc3)N2C(=O)CC1c1cccs1 (configuration not stated),-19.5%,-13.9%
Cc1ccc(S(=O)(=O)NCc2ccccc2)cc1,-2.4%[25.6 µM],10.6%
O=C(O)C1CCC(CNc2c(NC3CCCCC3)c(=O)c2=O)CC1 (configuration not stated),3.8%,nt
CC(c1ccccc1)C1C(C#N)=C(N)SC(N)=C1C#N (configuration not stated),-13.2%,-13.8%
O=C1CSC(=S)N1/N=C\c1ccc(Cl)c([N+](=O)[O-])c1,2.1%[11.4 µM],-19.5%[11.4 µM]
Oc1ccc(NCc2ccccc2OCc2ccccc2F)cc1,nt,12.6µM*
C[C@H](CCC(=O)O)[C@H]1CC[C@@H]2[C@@H]3CC[C@H]4C[C@@H](O)CC[C@@]4(C)[C@@H]3C[C@H](O)[C@@]21C,9.7%[11.4 µM],-4.8%[11.4 µM]
Nc1nc(SCC(=O)O)[nH]c(=O)c1N,2.7%[11.4 µM],-1.0%[11.4 µM]
N#C/C(=C\c1ccc(O)c(O)c1)C(=O)NCCCCc1ccccc1,1.58µM*,15.8µM*
O=C(O)CCCCn1cnc2c(=S)nc[nH]c21,-17.9%[11.4 µM],6.4%[11.4 µM]
SMILES,15-hLO inh,ALOX15B inhib
OCCN1CCN(C(c2cccs2)c2ccc3cccnc3c2O)CC1 (configuration not stated),3.98µM*,-18.3%
CC(C)NC(=O)N1CCCC2(CCN(C(=O)c3cccc(F)c3)CC2)C1,-19.2%,18.0%
CCc1ccc2c(-c3cccc(Cl)c3)nc(=O)n(CC)c2n1,-4.1%[25.6 µM],-27.1%
O=C(O)/C=C\[C@H](O)c1ccc(Cl)cc1,?,-4.9%
COc1ccc2c(c1)CCc1c(-c3noc4c3CCc3cc(OC)ccc3-4)noc1-2,2.5%[11.4 µM],-5.7%[11.4 µM]
CN(C)CCNc1ccccn1,1.1%[11.4 µM],-2.5%[11.4 µM]
O=C(Nc1nc(-c2ccc(Cl)s2)cs1)c1ccccc1,nt,19.9%
O=C1CC(c2ccc(O)c(O)c2)Oc2cc(O)cc(O)c21 (configuration not stated),10µM*,?
COc1ccccc1-c1nccc(-n2ccnc2)n1,-4.8%,2.7%
O=C1c2c(O)cc(O)cc2O[C@@H](c2ccc(O)c(O)c2)[C@H]1O,12.6µM*,-12.9%
CC(C)N=c1scc(-c2ccco2)n1/N=C/c1ccc(O)c(O)c1,nt,12.6µM*
CC(C)C(=O)N(c1ccc2oc(=O)sc2c1)S(=O)(=O)c1cccs1,20µM*,?
O=C1[C@H]2[C@H]3[C@H](O)[C@H](O)C/C(=N/OC[C@@H](O)COCc4ccco4)[C@H]3CC[C@@H]2C(=O)N1C[C@@H]1CCCO1,2.7%[11.4 µM],nt
COc1cc(C2c3cc4c(cc3C(OC3OC5COC(C)O[C@@H]5C(O)C3O)C3COC(=O)C23)OCO4)cc(OC)c1O (some centres not stated),-3.9%,-2.3%
Cc1nc(NC2CCCCC2)c2nc(-c3ccccc3)n(C(C)CN(C)C)c2n1 (configuration not stated),-6.3%,55.5%

# From PubChem BioAssay
